High-throughput results as filed in PubChem BioAssay.
PostGolgi yeast = growth inhibition of a yeast mutant, post-Golgi transport screen; inhibition, % at 10 µM; hit rate 0.9% among 98,000; AID 739; post-Golgi transport phenotypic cell assay;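 note: yeast cells grown in 1536-well plates; yeast grown about 18 h at 30C before absorbance read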
PostGolgi ctrl = yeast control strain growth, post-Golgi counter-screen | efflux-deficient yeast background strain, growth absorbance A615, 16 h | inhibition, % at 10 µM | hit rate 5% among 98,000
CYP2C19 act = cytochrome P450 2C19 (human) activation; P33261; recombinant CYP2C19, luciferin-H EGE luminescence; hits give high values; 0 = fully inhibited enzyme, 1 = untreated enzyme; activation factor at 5 µM; 96,000 tested, under 10 active; AID 1025;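 active = activation factor of at least 2 at 5 µM in the primary screen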;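 note: 0 = wells with 2.5 mM tranylcypromine and 1 = vehicle-only wells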
CYP2C9 act = increases human cytochrome P450 2C9 activity; P11712; recombinant CYP2C9, luciferin-H conversion, luminescence; hits give high values; factor 1 = untreated enzyme, 0 = blocked; activation factor at 5 µM; hit rate 1.4% among 96,000; AID 1024;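 active = activation factor of 2 or more for CYP2C9 at a 5 µM dose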;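 note: 0 = sulfaphenazole-blocked wells and 1 = vehicle-only wells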
Target sequence (P11712 whole entry, looked up): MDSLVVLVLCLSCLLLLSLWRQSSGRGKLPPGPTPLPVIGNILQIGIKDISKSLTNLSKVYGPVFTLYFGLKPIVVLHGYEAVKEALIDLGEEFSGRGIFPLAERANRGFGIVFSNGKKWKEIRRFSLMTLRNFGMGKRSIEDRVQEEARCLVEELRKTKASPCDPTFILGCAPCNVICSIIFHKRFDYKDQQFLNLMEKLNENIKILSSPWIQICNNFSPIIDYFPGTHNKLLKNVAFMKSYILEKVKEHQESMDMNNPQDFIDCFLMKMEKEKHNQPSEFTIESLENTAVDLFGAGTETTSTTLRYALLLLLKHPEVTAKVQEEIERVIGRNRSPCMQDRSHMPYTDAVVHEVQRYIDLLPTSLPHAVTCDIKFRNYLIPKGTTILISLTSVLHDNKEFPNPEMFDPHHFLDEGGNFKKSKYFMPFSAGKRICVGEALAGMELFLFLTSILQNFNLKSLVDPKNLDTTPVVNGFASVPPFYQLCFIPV
CYP2C19 inh = blocks human cytochrome P450 2C19; CYP2C19 Supersomes, luciferin-H EGE luminescence, 30 min; inhibition, % at 5 µM; hit rate 21% among 96,000;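 active = CYP2C19 inhibition above a set limit at 5 µM in the primary screen, cut at about 50% in these data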;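 note: plate controls were negative control wells for no effect and 2.5 mM tranylcypromine positive control for full effect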
CYP2C9 inhib = inhibitors of human CYP2C9; P11712; CYP2C9 Supersomes, luciferin-H conversion, luminescence; inhibition, % at 5 µM; hit rate 20% among 96,000;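 active = blocking of liver enzyme CYP2C9 beyond about 50% at 5 µM, limit read from the data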
* = called active by the depositor; nt = not tested or not shown. A selection: hits, their analogues and other compounds. The true share with any hit is near 32%. Cut-off read from the data, not from the text of the source, unless noted: active = inhibition above about 30%; inactive = the rest.

SMILES	PostGolgi yeast	PostGolgi ctrl	CYP2C19 act	CYP2C9 act	CYP2C19 inh	CYP2C9 inhib
CC1=[N+]([O-])C2(N)CCc3nonc3C2(O)C1 (stereo not drawn)	-5	20	1	1.1	2	-5
O=P(C(c1c[nH]c2ccccc12)N1CCOCC1)(N1CCOCC1)N1CCOCC1 (stereo not drawn)	-1	-2	1.1	0.2	-10	75*
O=C(COc1ccc(Br)cc1)N1CCN(Cc2c[nH]c3ccccc23)CC1	9	-1	0.1	0.1	86*	89*
O=C1C2CCCN2C(c2cccnc2)N1c1nccs1 (stereo not drawn)	-7	-8	1.1	1	-7	-2
Nc1ccccc1C(=O)OC1CSC1	-1	29	1.2	1.1	-16	-13
CC(C)NS(=O)(=O)c1ccc(OCC(=O)N2CCN(Cc3ccc4c(c3)OCO4)CC2)c(Cl)c1	-4	5	0.3	0.8	71*	18
Cc1cc(NC(=O)COC(=O)c2c(C)nn(Cc3ccccc3)c2C)no1	20	10	0.7	0.3	30	65*
C=CCn1c(O)c(C(CC)=NCCCO)c(=O)[nH]c1=O	5	10	1.1	1	-10	-4
COc1ccc(N2C(=O)CC(=O)NC2=O)cc1	-9	0	0.9	0.9	6	11
CCOC(=O)C(O)(c1ccc(NC(=O)NC2CCCCC2)cc1)C(F)(F)F (stereo not drawn)	-7	-2	0.2	0.4	80*	59*
CNCCc1nc(N)n[nH]1	-10	3	1.1	1.1	-8	-9
CC(C)CNC(=O)c1c(N)n(Cc2ccco2)c2nc3ccccc3nc12	3	55*	1	0.7	0	30
Cc1ccc2c(c1)N(CCC(=O)N1CCC3(CC1)OCCO3)C(=O)CO2	-3	5	0	1.8	95*	-77
C1=C(CCNCc2ccccc2)CCCC1	-6	8	0.3	0.8	70*	19
Nc1c(C(=O)NC2CCCC2)c2nc3ccccc3nc2n1CC1CCCO1 (stereo not drawn)	-2	62*	1	0.7	2	27
O=C(c1cc2c(s1)CCCCCC2)N1CCC2(CC1)OCCO2	6	21	0	0.3	97*	73*
O=C(Nc1cccnc1)c1c(O)c2c(n(Cc3ccccc3)c1=O)CCCC2	-1	38*	1	0.9	-3	7
Cc1cccc(N2C(=O)NC(=O)C3(Cc4cc(C)ccc4N(C)C3)C2=O)c1 (stereo not drawn)	0	6	0.9	0.4	13	63*
CCCCCSc1cc(OC)c(CCN)cc1OC	5	-3	0	0.5	96*	45
CCC(=Nc1ccc2c(c1)CCC2)c1c(O)n(C)c(=O)n(C)c1=O	nt	nt	1.1	1	-6	1
COc1ccc(C(=O)N2CCOCC2)cc1S(=O)(=O)N1CCC(C)CC1	6	7	1.1	0.7	-9	27
COC(=O)c1cc(C(O)(C(=O)OC)C(F)(F)F)c(/N=C/N(C)C)s1 (stereo not drawn)	-3	2	0.2	0.3	83*	73*
CCCC12CN3CC(CCC)(CN(C1)C3c1ccccn1)C2=O (stereo not drawn)	-2	0	1.1	1.2	-15	-16
O=C(Nc1ccc(Cl)cc1)O/N=C(\c1ccccc1)c1ccccn1	2	14	0.8	0.4	18	57*
O=C(Cn1nc(Cc2cccnc2)c2ccccc2c1=O)N1CCC2(CC1)OCCO2	-3	15	0.8	0.2	22	80*
SMILES	PostGolgi yeast	PostGolgi ctrl	CYP2C19 act	CYP2C9 act	CYP2C19 inh	CYP2C9 inhib
O=C(Cc1ccccc1)N1CCN(CC2CC=CCC2)CC1 (stereo not drawn)	-8	1	0.5	0.9	48	5
Cc1ccc2c(c1)CNc1ccccc1O2	-2	-4	0.3	0.8	71*	25
CCOC(=O)c1c(N)n(CCCOC(=O)c2ccco2)c2nc3ccccc3nc12	13	0	0.3	0.1	66*	86*
CC1(C)CC(=O)C(C=NCCN2CCN(C(=O)Cc3ccc(F)cc3)CC2)=C(O)C1	-1	2	1	1	0	-4
CN(C)CCN=Cc1c(O)n(CCC2=CCCCC2)c(=O)[nH]c1=O	16	14	0.7	0.8	28	16
O=C(c1cc(-c2cccnc2)nc2ccc(Cl)cc12)N1CCC2(CC1)OCCO2	23	6	0.9	0.8	9	17
COc1cc(CN2CCN(c3cc(C)ccc3C)CC2)ccc1O	-2	2	0.4	0.7	56*	33
O=C(CN1C(=O)CN=C(c2ccccc2)c2ccccc21)NCc1ccco1	-2	8	0.9	1.1	12	-7
CC1(C)C(C(=O)NN2C(=O)c3ccccc3C2=O)C1(C)C	-6	1	0.8	1	20	2
O=c1[nH]c(=O)n(CCc2ccccc2)c(O)c1C=NCc1ccc2c(c1)OCO2	4	4	1.3	0.8	-26	25
N#Cc1ccccc1Cn1cc(C(=O)c2cccs2)c2ccccc21	57*	-2	0.5	0.1	54*	89*
O=P(OCC(F)(F)C(F)F)(N1CCCCC1)N1CCCCC1	6	2	1.1	1.1	-8	-10
COC(=O)C(O)(c1ccc(N(C)S(=O)(=O)c2ccccc2)cc1)C(F)(F)F (stereo not drawn)	-1	-1	0.1	0.1	92*	88*
N#CC1=C(N)Oc2c(c(=O)oc3ccccc23)C1c1cccnc1 (stereo not drawn)	2	10	1.1	0.4	-9	64*
CCN1CCN(c2ccc(NC(=O)C(C)C)cc2Cl)CC1	18	16	0.9	0.7	8	28
CC1(C)NCCN2C(=O)CSC21 (stereo not drawn)	-1	-2	1	1.1	0	-7
Oc1ccc(Br)cc1CN1CCN(c2ccccc2)CC1	0	5	0.8	0.4	24	64*
COc1ccc2c(c1)CC1(CN2C)C(=O)NC(=O)N(c2ccc(F)cc2)C1=O (stereo not drawn)	23	-9	0.8	0.3	19	71*
C=Cn1ccnc1P(=S)(c1ccn(C)c1)c1nccn1C=C	-4	1	1.1	1.1	-9	-14
CCC(C)N1C(=O)NC(=O)C2(Cc3cc(C)ccc3N(C)C2)C1=O (stereo not drawn)	-4	10	0.1	0.3	89*	70*
COc1cccc(C2C([N+](=O)[O-])=C(N)Oc3c2c(=O)oc2ccccc32)c1 (stereo not drawn)	2	-2	0.9	0.9	11	14
O=c1cccc2n1CC1CC2CN(S(=O)(=O)c2ccccc2)C1 (stereo not drawn)	43*	3	1	1.1	-3	-8
CC(C)OCCCNC(=O)c1c(N)n(Cc2cccs2)c2nc3ccccc3nc12	8	28	0.9	0.1	14	91*
COc1cc(Br)cc(CN2CCN(C)CC2)c1O	-39	6	1	1.1	2	-7
Cc1ccc2c(c1)CC1(CN2C)C(=O)NC(=O)N(C(C)C)C1=O (stereo not drawn)	0	8	0.2	0.7	82*	30
